Source: PubChem (several laboratories)
Most compounds without a hit are left out; they make up all but 2.9% or so of the library.
Shn3 inh set2 = reduction of Shn3 3'UTR firefly luciferase signal, primary screen, Schnurri-3 inhibitor project, cell-based, Clone20 osteoblasts, set 2; AID 588674, 2011; 360,000 compounds, 0.52% hits; Clone20 osteoblast Shn3 3'UTR firefly luciferase, 24 h; inhibition, % at 12.5 µM;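 active = mean inhibition of at least 75% with every replicate also reaching 75%; inconclusive = mean inhibition at least 75% but some replicate below; inactive = mean inhibition below 75%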;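 note: 0% = median of neutral control wells and 100% = pilot-screen positive control compound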
CF NFkB inh = inhibitors of PAF-induced NF-kB signaling, primary screen, cell-based, GFP fluorescence, uHTS; AID 588850, 2011; inhibition, % at 5 µM; 360,000 compounds, 0.86% hits; KKLEB NF-kB-GFP reporter, GFP fluorescence overnight;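 active = at least 50% inhibition at 5 µM, scaled per plate between neutral and stimulator controls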;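 note: PAF is a Pseudomonas aeruginosa culture filtrate used as stimulus; plate controls were PAF-stimulated DMSO wells for no effect and unstimulated DMSO wells for full effect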
KKLEB cytotox = cytotoxicity in KKLEB CF airway cells, primary screen, cytotoxicity control for CF NF-kB inhibitor project, cell-based, uHTS, fluorescence assay plates; KKLEB CF airway cells viability, ATPlite luminescence, overnight; stronger effect = lower value; cells stimulated with P. aeruginosa culture filtrate; activity change (cytotoxicity), % at 5 µM; 360,000 compounds, 0.36% hits;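 active = corrected activity change at or below -50% at 5 µM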
LMP1 NFkB inh = EBV LMP1-driven NF-kappaB luciferase reporter inhibitors, primary screen, cell-based, luminescence, single point; LMP1-induced NF-kappaB luciferase reporter cells; inhibition, % at 12.5 µM; 350,000 compounds, 0.69% hits; AID 504558, 2011; in the data active = inhibition above about 41%; inconclusive = no clear call, values can overlap the other calls;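 note: 0% = neutral control wells and 100% = reference inhibitor control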
TRPM1 prom inh = inhibitors of MITF-dependent TRPM1 promoter reporter, primary screen, cell-based, SK-MEL-5, single point, luciferase. AID 488899, 2010. inhibition, % at 12.5 µM. 330,000 compounds, 0.83% hits. SK-MEL-5 TRPM1 promoter luciferase, 24 h;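 active = mean inhibition across replicates of 60% or more, whatever share of single replicates reaches that level; inconclusive = some that reach 60%, reason not given; inactive = mean inhibition across replicates below 60%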
Peg3 prom inh = Peg3 promoter-driven luciferase inhibitors, primary screen, cell-based, HeLa, luciferase luminescence; HeLa PEG-Prom luciferase reporter, overnight; inhibition, % at 20 µM; 360,000 compounds, 1.7% hits;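 active = inhibition of at least 50% at 20 µM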
CF NFkB conf = inhibitors of PAF-induced NF-kB signaling, retest, confirmation, cell-based, GFP fluorescence, single concentration. shares compounds with CF NFkB inh. KKLEB CF airway cells, overnight. inhibition, % at 5 µM. 1,300 compounds, 64% hits; in the data active = inhibition above about 40%;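 note: stimulus PAF is a Pseudomonas aeruginosa filtrate and not platelet activating factor; plate controls were DMSO wells with stimulus for no effect and unstimulated DMSO wells for full effect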
* marks the source's active call; other numbers are inactive results; ? = inconclusive; / = no result given.

SMILES	Shn3 inh set2	CF NFkB inh	KKLEB cytotox	LMP1 NFkB inh	TRPM1 prom inh	Peg3 prom inh	CF NFkB conf
Cc1cccc(NC(=O)c2ccc([N+](=O)[O-])o2)n1	61	61*	-25	-14	22	14	8
COc1ccc2c(c1)C(=O)C(=O)N2CCS(=O)(=O)c1ccccc1	-13	6	5	-12	18	8	/
COc1ccc(-c2ccccc2[C@H]2[C@@H]3C=CC[C@@H](C)[C@@H]3C(=O)N2Cc2ccccc2)cc1	34	60*	-26	9	20	33	50*
CCOC(=O)c1ccc(NC(=O)Nc2nncs2)cc1	-5	66*	-22	11	/	-268	81*
O=C(NCc1cccnc1)c1ccc(Cn2c(=S)[nH]c3ccc(Br)cc3c2=O)cc1	1	52*	-42	1	1	-6	38
c1ccc(C2[C@H]3CN(Cc4cccnc4)[C@H](c4ccccc4)C34CC2(c2ccccc2)C4)cc1 (some centres undefined)	3	53*	-19	-21	16	7	5
N#Cc1cccc(NC(=O)c2cc(C3CCCCN3C(=O)CCCc3ccccc3)on2)c1 (centres undefined)	-3	-24	4	/	/	32	/
CCNC(=O)C1(C)CCCN(C(=O)C2(c3ccc(Cl)cc3)CCCC2)C1 (centres undefined)	9	-51	12	/	/	-8	/
COc1ccc(N2CCN(CCCn3cnc4c(OC)ncnc43)CC2)cc1	-23	-12	8	3	/	-2	/
CCN(CC)C(=O)C1=C(C)N(Cc2ccccc2)C(=O)C(CC(=O)NCc2cccc3ccccc23)C1 (centres undefined)	4	6	-8	1	/	28	/
COCCNC(=O)C1(C)CCCN(C(=O)c2ccccc2)C1 (centres undefined)	-11	4	-2	/	/	9	/
O=C(C#Cc1ccccc1)c1ccccc1	99*	99*	-28	-3	/	100*	44*
COc1ccc(CNC(=O)c2nc(S(=O)(=O)Cc3ccccc3)ncc2Cl)cc1	92*	90*	-20	-6	67*	104*	71*
CC(C)(C)OC(=O)NCc1ccc(CNC(=O)c2nc[nH]c2C(=O)NCc2ccccc2)cc1	28	15	-4	0	-4	15	/
O=C1/C(=C/c2cccnc2)CC/C1=C\c1cccnc1	-16	-20	12	-2	2	2	/
CCOC(=O)/C=C/C(=O)Nc1ccccc1-c1ccccc1NC(=O)/C=C/C(=O)OCC	64	56*	-4	-33	14	70*	-34
COCCC(=O)N1CCOCC1c1cc(C(=O)NCc2ccccc2)no1 (centres undefined)	1	-2	0	/	/	9	/
O=C(OCc1cnc(Cl)s1)c1ccccc1Cl	-7	-3	-3	-3	-28	-19	/
CCOC(=O)c1[nH]c(C)c(C(=O)N2CCc3ccccc32)c1C	30	54*	-36	17	59	-35	57*
CCc1cccc(NC(=O)COC(=O)C2COc3ccccc3O2)c1 (centres undefined)	0	-43	14	-1	/	-9	/
CC1CCCCN1c1ncnc(N)c1[N+](=O)[O-] (centres undefined)	14	74*	0	22	-8	9	64*
C=CCNc1ncnc2c1ncn2[C@H]1CN(Cc2ccc(-c3ccccc3)cc2)C[C@@H](CO)O1	38	-3	-6	/	/	-4	/
O=C1Nc2ccccc2N=C(c2ccccc2)C1N(C(=O)c1ccnc2ccccc12)c1ccccc1 (centres undefined)	23	14	0	/	/	20	/
CCC(=O)OC1(C(=O)CCl)[C@@H](C)C[C@H]2[C@@H]3CCC4=CC(=O)C=C[C@]4(C)[C@@]3(F)[C@@H](O)C[C@@]21C (some centres undefined)	-4	76*	-7	2	-5	5	18
O=C(COC(=O)C1CCN(c2ccc(C(F)(F)F)cn2)CC1)Nc1cccc(F)c1	-19	64*	-18	-3	-4	-12	19
SMILES	Shn3 inh set2	CF NFkB inh	KKLEB cytotox	LMP1 NFkB inh	TRPM1 prom inh	Peg3 prom inh	CF NFkB conf
C=CC(=O)Nc1cccc(Oc2ncnc3[nH]cc(-c4cnc5ccccc5c4)c23)c1	32	87*	-3	12	31	42	79*
N/C(=N\OC(=O)c1ccc2ccccc2c1)c1ccncc1	-15	-7	4	-10	-89	-265	/
O=C(OCc1ccccc1)N1CCC2CC1c1ccc(/C=C/CCCCl)cc12 (centres undefined)	-33	16	-18	/	/	-174	/
COc1ccc(-n2nc(C(=O)NCC(=O)Nc3cc(OC)c(OC)c(OC)c3)c3ccccc3c2=O)cc1Cl	67	79*	-20	37	16	44	101*
Cn1cc([N+](=O)[O-])c(C(=O)Nc2sc3c(c2C#N)CCC3)n1	95*	58*	-14	-8	68*	-41	-82
Nc1cccnc1S(=O)(=O)c1cccc(C(F)(F)F)c1	7	-13	9	-2	0	12	/
Cc1ccc2nc(SCC(=O)c3c(C)[nH]c4ccccc34)[nH]c2c1	-31	0	-5	1	-8	-51	/
C1CCN(CC2CCCCN2)CC1 (centres undefined)	9	0	16	0	-2	4	/
O=C1NC(=O)C(=Cc2ccc(Cl)cc2Cl)S1	-59	54*	7	-4	-24	-148	37
C=C1C(=O)O[C@@H]2[C@H]3O[C@]3(C)CC/C=C(\C)CC[C@@H]12	-21	69*	23	35	33	49	77*
COc1ccc(S(=O)(=O)N2c3cc(C)ccc3OCC2C(C)(C)C)cc1 (centres undefined)	24	50*	-38	8	13	18	59*
CCOc1ccc(OCC)c(NC(=O)c2nnn(CC(=O)Nc3cc(C)cc(C)c3)c2N)c1	55	50*	-33	6	49	26	37
NC(=S)N1OC[C@@H]2COc3ccc4ccccc4c3[C@@H]21	36	72*	-36	18	12	-64	55*
CC(=O)Oc1ccccc1C(=O)Oc1ccc(/C=N/n2cnnc2)cc1	2	73*	-15	0	-5	9	64*
CCC(CO)Oc1cc(NCc2ccc(C(C)(C)C)cc2)c2ncn(C(C)C)c2c1 (centres undefined)	65	51*	1	-34	1	19	29
Cc1ccc(C(C)C)c(OCc2ccc(C(=O)N/N=C/c3ccc(C(=O)O)cc3)cc2)c1	8	8	-1	-3	-4	-83	/
CCc1cccc(CC)c1NC(=O)COC(=O)c1cccc(S(=O)(=O)N2CCc3ccccc3C2)c1	3	-1	3	8	-7	-2	/
